Assay results: PubChem BioAssay (NCI)
About 79,000 compounds went through this panel and 15% of them were active in at least one assay; those are over-represented in the sample as a whole. A number with no mark means an inactive call. Activity calls are given as the source filed them. No stated cut-off is given here; in the data, active means growth inhibition above about 70%; inactive means the rest.

Columns and labels:
[1] = NCI Yeast Anticancer Drug Screen. Data for the rad50 strain (AID 155);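 further: 0% = growth of vehicle-only cultures of the same strain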; settings: S. cerevisiae rad50 strain growth inhibition; at 50.0 µM; active compounds read high
Summary of the method: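 Yeast carrying a defined DNA repair defect were exposed to test compounds, and growth was compared with vehicle-treated controls to give percent inhibition.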

[2] = NCI Yeast Anticancer Drug Screen. Data for the mec2-1 strain (AID 157); settings: S. cerevisiae mec2-1 strain, at 50.0 µM, active compounds read high
Summary of the method: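 Compounds were applied to mec2-1 yeast cells. Their growth was then compared with that of vehicle-treated cultures to give growth inhibition.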

[3] = NCI Yeast Anticancer Drug Screen. Data for the sgs1 mgt1 strain (AID 161);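 further: 0% = growth of cultures given vehicle only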; settings: S. cerevisiae sgs1 mgt1 strain, at 50.0 µM, active compounds read high
Summary of the method: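 Growth of a repair-deficient yeast mutant was monitored after compound treatment and expressed as inhibition relative to vehicle-treated cultures.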

[4] = NCI Yeast Anticancer Drug Screen. Data for the cln2 rad14 strain (AID 165);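 further: 0% = growth equal to vehicle treated cultures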; settings: S. cerevisiae cln2 rad14 strain, at 50.0 µM, active compounds read high
Summary of the method: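 Strain: cln2 rad14 yeast, altered in cell cycle control and DNA damage repair. Read-out: growth inhibition vs vehicle.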

[5] = NCI Yeast Anticancer Drug Screen. Data for the bub3 strain (AID 167); settings: S. cerevisiae bub3 mutant strain, at 50.0 µM, active compounds read high
Summary of the method: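 Compounds were applied to a genetically altered yeast strain carrying a cell-cycle control defect. Growth inhibition was scored against vehicle-treated controls.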

[6] = NCI Yeast Anticancer Drug Screen. Data for the mlh1 rad18 strain (AID 175); settings: S. cerevisiae mlh1 rad18 strain growth inhibition; at 50.0 µM; active compounds read high
Summary of the method: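 A repair-deficient yeast strain is exposed to test compound, and growth is scored relative to vehicle-treated controls.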

SMILES	growth inhibition [1]	growth inhibition [2]	growth inhibition [3]	growth inhibition [4]	growth inhibition [5]	growth inhibition [6]
Cc1ccc(NC(=S)N2CCOCC2)cc1C	0.55%	-17.4%	29.6%	8.35%	4.2%	-1.55%
CC(C)c1ccccc1NC(=O)N1CCC(C(C)C)CC1	-20.8%	-42.6%	-29.8%	-22.6%	-7%	-12.7%
CCCCN(C(=O)CC)c1ccccc1	23.7%	-29.8%	9.5%	-22.4%	-12.9%	-62.5%
CC(C)Sc1ncnc2nc[nH]c12	2.4%	1.1%	-3.05%	-0.9%	18.9%	2.5%
O=C(CCCl)OCCOc1ccccc1	-9.85%	4.3%	-15.1%	21.9%	-18.5%	6.55%
C=C1C(=O)C2CCN1CC2	1.05%	-15.8%	-15.8%	2.95%	-18.1%	-21.2%
NNc1ncccn1	6.45%	-1.15%	31.4%	-3.35%	-10%	-0.75%
CC(=O)OCC1OC(n2cnc3c(=S)nc(N)[nH]c32)C(OC(C)=O)C1OC(C)=O (centres undefined)	73% (active)	42%	48.5%	-12.4%	11.1%	24.6%
CCNC(=O)OCCc1c2ccccc2nc2ccccc12	51.4%	36.5%	42.4%	36.1%	12.7%	54.2%
COc1cc(OC)c(NC(=O)C(Sc2nc(C)cc(C)c2C#N)c2ccccc2)cc1Cl (centres undefined)	-6.3%	-19.9%	-4.95%	22.2%	1.6%	5.9%
FC(F)(F)c1cc(NC2=NCCN=C(Nc3cc(C(F)(F)F)cc(C(F)(F)F)c3)SS2)cc(C(F)(F)F)c1	-14.1%	-29.7%	-10.8%	-2%	-22%	-15.6%
C=CC(=O)OC1CCC(C(C)(C)CC)CC1 (centres undefined)	39.9%	14.1%	-12.9%	-22.7%	-8.15%	-18.5%
COc1ccc(-c2csc(NC(=O)Nc3nc(-c4ccc(OC)cc4)cs3)n2)cc1	4.25%	-0.95%	0.7%	-8.35%	7.7%	1.4%
Cc1ccccc1CC(N)C(=O)O (centres undefined)	2.95%	10.7%	2.7%	-15.2%	8.85%	1.85%
O=C1NC(=O)/C(=C\c2ccncc2)N1	28.9%	-7.8%	-0.3%	9.3%	-19.8%	-56.5%
CCCC1OC(c2ccco2)OCC1CC (centres undefined)	30.8%	-2.15%	18.6%	-27.8%	-0.05%	27.1%
CCC12OC(COc3ccccc3)CN1CCN2c1ccccc1 (centres undefined)	-12.2%	-6.15%	-10.7%	3.15%	-15.1%	-11.5%
CC(=O)NC(CCc1ccc(Cl)c(Cl)c1)c1cccc(O)c(=O)c1 (centres undefined)	88.9% (active)	92% (active)	86% (active)	63.7%	82.5% (active)	88.9% (active)
CCCCCCCCCc1ccc(OC(C)=O)cc1	99.3% (active)	97.2% (active)	42.2%	98% (active)	94.2% (active)	98.4% (active)
CC(C)OCC(CCl)OC(=O)Nc1ccccc1 (centres undefined)	49.1%	11.2%	27.4%	-29.1%	35.1%	31.7%

SMILES	growth inhibition [1]	growth inhibition [2]	growth inhibition [3]	growth inhibition [4]	growth inhibition [5]	growth inhibition [6]
COc1ccc(C2CCCCC2=O)cc1 (centres undefined)	-17.2%	-48.9%	-11.8%	5.3%	-34.2%	-11.8%
Cc1ccc(S(=O)(=O)NC(=O)NCCSSCCNC(=O)NS(=O)(=O)c2ccc(C)cc2)cc1	10.6%	-7.35%	12.6%	-1%	18.6%	7.95%
OC(CBr)CCBr (centres undefined)	-28.7%	-31.1%	-39.6%	3.45%	-32.1%	-32%
C1C[S+]2CC[S+]1CC2	3.5%	28.9%	24.3%	-5.95%	19.2%	28.2%
CC(=O)N=c1ccc2nc3c(cc(N)c4ccccc43)oc-2c1	25.4%	13.2%	27.6%	20.9%	40.5%	33.8%
CCN(CC)CCCC(C)NC(=S)N/N=C(\C)c1ccccn1 (centres undefined)	60.6%	47.6%	41%	11.2%	29.1%	42.7%
NC(=O)N1CCOCC1	15.2%	-7.9%	-12.9%	-27.4%	-14.3%	17.9%
COc1ccc(C(=O)/C(=N/Nc2ccccc2)c2ccc(OC)cc2)cc1	-3.45%	-13.8%	-1.25%	2%	1.8%	30.8%
NNC(=O)N/N=C1\C(=O)N(c2nccs2)C(=O)C(=O)C1c1nc2ccccc2s1 (centres undefined)	-26.1%	-21.8%	-33%	10.8%	-5.15%	-19.4%
Cc1ccccc1NC(=O)Oc1ccc(Cl)cc1C(=O)c1ccccc1	-0.15%	-27.4%	18.7%	24.4%	21.2%	11.4%
CC(=O)Nc1ccc(C(=O)c2ccc(S(=O)(=O)Nc3ccccc3)cc2)cc1	6.5%	-9.15%	5.55%	16.9%	6.05%	-14.4%
COc1ccc(C2CC(c3ccccc3)=Nc3ccccc3S2)cc1 (centres undefined)	-12.1%	-17.9%	16%	-11.3%	25.2%	0.95%
CN(C)CCOC(=O)Nc1ccc(Cc2ccc(NC(=O)OCCN(C)C)cc2)cc1	-2.1%	-25.2%	-1.75%	8.25%	8.7%	8.3%
O=[N+]([O-])c1c(O)c(CNCCCO)cc(CNCCCO)c1O	13.5%	29.8%	18.9%	19.6%	25.9%	43.1%
CCCCCCCCCCCCCCCCCC(=O)NCCNC(=O)CCCCCCCCCCCCCCCCC	-5.7%	-27.6%	-1.15%	20.6%	1.5%	-4.25%
CCN(CC)CCOC(=O)Nc1c(C(C)C)cccc1C(C)C	-2.7%	-24.3%	14.3%	15.4%	13%	2.15%
Nc1ccn(C2CC(N)C(CO)O2)c(=O)n1 (centres undefined)	16.1%	7.15%	9.25%	19.8%	6.9%	32.4%
CC12CCC3c4ccc(O)cc4CCC3C1CCC2=O (centres undefined)	26.2%	-11.8%	14.7%	12.7%	18.5%	3.45%
CCCCOC(=O)c1ccccc1O	9.35%	-0.8%	-13.8%	-3.05%	0.85%	20.5%
